Records with an inconclusive call do not appear. Calls of active or inactive are those of the source. How the source made its calls, unless noted: active means hit-call score of the fitted dose curve at least 0.9, where 1 is the maximum; inconclusive means response in the unintended direction; inactive means score below 0.9.

The target of test [1] is Estrogen receptor (Homo sapiens) (UniProt P03372). The test is described as follows: NVS_NR_hER: NovaScreen (NVS) Nuclear Receptor Binding Assay for human Estrogen Receptor (ER) (AID 2283348). The procedure, abridged:
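Cell-free MCF7-derived ER preparation, specific radioligand displaced by test compound, read by scintillation counting 18 h post-dosing. Duplicate single-point 25 uM screen, then concentration-response confirmation; DMSO baseline.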

Test [2] can be described thus: TOX21_p53_BLA_p2_viability: Viability Assessment in the Tox21 HCT-116 p53 Agonism Beta-lactamase Assay, Phase 2 (AID 2283591).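 Further: actives lower the ATP signal meaning cytotoxicity.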 The method in brief: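 Cytotoxicity readout: CellTiter-Glo ATP luminescence, 30 min at room temperature, after the beta-lactamase read. Cells were HCT116 exposed 16 h at 37C to compounds pin-transferred at 217-fold dilution from DMSO stocks.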

Test [3] deals with Cellular tumor antigen p53 (Homo sapiens) (UniProt P04637). In words: TOX21_p53_BLA_p2_ratio: Tox21 HCT-116 p53 Agonism Beta-lactamase Assay, Ratio, Phase 2 (AID 2283592). The procedure, abridged:
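First, HCT116 reporter cells settle for 5 h at 37C. Next, DMSO compound solutions are pinned in (217-fold dilution) and left 16 h. Finally, CCF4-AM substrate is loaded 2 h at room temperature and the 460/530 nm ratio read.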

For test [4] the target is unchanged. In words: TOX21_p53_BLA_p3_ratio: Tox21 HCT-116 p53 Agonism Beta-lactamase Assay, Ratio, Phase 3 (AID 2283596). The procedure, abridged: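 Cells were seeded at 4000/well, rested 5 h at 37C, then dosed with DMSO compound solutions (217-fold dilution) for 16 h. CCF4-AM substrate was loaded for 2 h at room temperature, and the 460/530 nm emission ratio was fitted for gain of signal versus DMSO.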

Test [5] is described as follows: TOX21_p53_BLA_p4_viability: Viability Assessment in the Tox21 HCT-116 p53 Agonism Beta-lactamase Assay, Phase 4 (AID 2283597).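 Further: hits lower the luminescence signal meaning cytotoxicity.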 The method in brief: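 4000 HCT116 cells per well; 5 h attachment; compounds from DMSO, 217-fold dilution; 16 h at 37C. Then CCF4-AM, 2 h RT, followed by CellTiter-Glo, 30 min RT, luminescence. Decrease = cytotoxicity.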
Test [6] can be described thus: TOX21_p53_BLA_p5_viability: Viability Assessment in the Tox21 HCT-116 p53 Agonism Beta-lactamase Assay, Phase 5 (AID 2283600). The method in brief:
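Decreased CellTiter-Glo luminescence denotes lost viability. Exposure: 16 h at 37C, 5% CO2, with compounds from DMSO stocks diluted 217-fold in wells of 4000 cells.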

The target of test [7] is Cellular tumor antigen p53 (Homo sapiens) (UniProt P04637). The test is described as follows: TOX21_p53_BLA_p4_ratio: Tox21 HCT-116 p53 Agonism Beta-lactamase Assay, Ratio, Phase 4 (AID 2283601). The procedure, abridged: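 Signal is the blue/green (460nm/530nm) ratio of cleaved versus uncleaved CCF4-AM substrate, read after 2 h substrate loading. Cells were HCT116 carrying the p53-responsive beta-lactamase reporter, dosed 16 h at 37C, 5% CO2; CellTiter-Glo measured in parallel.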
Chain of Cellular tumor antigen p53 (Homo sapiens) (P04637 whole entry, looked up): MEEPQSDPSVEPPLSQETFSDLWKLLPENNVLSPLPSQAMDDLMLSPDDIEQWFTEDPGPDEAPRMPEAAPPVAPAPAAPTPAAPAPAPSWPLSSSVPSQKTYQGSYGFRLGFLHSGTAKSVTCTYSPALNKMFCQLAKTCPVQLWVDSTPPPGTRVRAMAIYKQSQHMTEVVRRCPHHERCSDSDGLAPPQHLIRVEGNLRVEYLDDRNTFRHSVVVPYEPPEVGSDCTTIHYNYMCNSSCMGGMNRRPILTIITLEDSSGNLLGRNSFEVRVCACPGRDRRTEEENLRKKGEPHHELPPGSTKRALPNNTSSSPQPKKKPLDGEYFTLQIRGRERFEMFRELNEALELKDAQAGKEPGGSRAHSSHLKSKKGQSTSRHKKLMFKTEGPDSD

For test [8], the target named is bovine Estrogen Receptor (ER), ESR1 (gene 407238) (UniProt P49884). In words: NVS_NR_bER: NovaScreen (NVS) Nuclear Receptor Binding Assay for bovine Estrogen Receptor (ER) (AID 2283345).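 Further: actives lower the bound radioligand count which means they displace the ER ligand.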 The procedure, abridged: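 Cell-free radioligand binding with receptor from bovine uterine membranes, read by scintillation counting 18 h after dosing. Loss of specific binding was scored against DMSO; primary screen at 25 uM in duplicate, actives then run as concentration series.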
Chain of bovine Estrogen Receptor (ER), ESR1 (gene 407238) (P49884 whole entry, looked up): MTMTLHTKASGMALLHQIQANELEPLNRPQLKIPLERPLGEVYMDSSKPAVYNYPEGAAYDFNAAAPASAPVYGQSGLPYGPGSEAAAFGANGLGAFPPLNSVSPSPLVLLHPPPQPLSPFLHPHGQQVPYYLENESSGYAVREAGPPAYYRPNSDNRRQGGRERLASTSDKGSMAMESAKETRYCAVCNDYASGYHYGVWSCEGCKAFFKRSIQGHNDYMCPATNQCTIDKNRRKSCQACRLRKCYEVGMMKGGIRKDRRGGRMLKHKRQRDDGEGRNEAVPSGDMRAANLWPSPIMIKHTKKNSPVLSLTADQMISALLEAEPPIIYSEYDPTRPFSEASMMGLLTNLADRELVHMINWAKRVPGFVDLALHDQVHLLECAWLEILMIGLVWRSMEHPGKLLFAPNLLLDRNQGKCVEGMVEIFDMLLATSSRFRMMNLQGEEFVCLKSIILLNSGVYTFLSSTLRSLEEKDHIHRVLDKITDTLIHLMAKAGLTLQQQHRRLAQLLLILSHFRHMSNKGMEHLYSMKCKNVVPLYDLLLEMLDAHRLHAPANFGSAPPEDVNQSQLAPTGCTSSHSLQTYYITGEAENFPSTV

Test [9] is described as follows: TOX21_p53_BLA_p3_viability: Viability Assessment in the Tox21 HCT-116 p53 Agonism Beta-lactamase Assay, Phase 3 (AID 2283593).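 Further: cells exposed to compound for 16 h before reading.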 The method in brief:
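Cellular ATP was quantified by CellTiter-Glo luminescence, read after 30 min at room temperature. Beforehand, HCT116 cells (4000/well) received compound 5 h post-seeding, 217-fold diluted from DMSO, then incubated 16 h at 37C.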

Test [10] concerns the target Cellular tumor antigen p53 (Homo sapiens) (UniProt P04637). In words: TOX21_p53_BLA_p5_ratio: Tox21 HCT-116 p53 Agonism Beta-lactamase Assay, Ratio, Phase 5 (AID 2283599). The method in brief: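 Beta-lactamase reporter ratio (blue 460 nm over green 530 nm, 405 nm excitation) after 2 h CCF4-AM loading, in HCT-116 cells exposed 16 h at 37 C to compounds pinned at 217-fold dilution. Increases relative to DMSO baseline scored.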

For test [11], the target named is bovine Gamma-Aminobutyric Acid Type A Receptor BDZ, alpha 1 site (GABARa1), GABRA1 (gene 780973) (UniProt P08219). In words: NVS_LGIC_bGABARa1: NovaScreen (NVS) Ligand-Gated Ion Channel Assay for bovine Gamma-Aminobutyric Acid Type A Receptor BDZ, alpha 1 site (GABARa1) (AID 2283321). The method in brief: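 Bovine cortex membrane preparation, benzodiazepine site on GABA-A alpha1; specific radioligand displacement read after 0.75 h by filtration and scintillation. Screen at 25 uM, then singleton titrations up to 50 uM; DMSO baseline.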
Chain of bovine Gamma-Aminobutyric Acid Type A Receptor BDZ, alpha 1 site (GABARa1), GABRA1 (gene 780973) (P08219 whole entry, looked up): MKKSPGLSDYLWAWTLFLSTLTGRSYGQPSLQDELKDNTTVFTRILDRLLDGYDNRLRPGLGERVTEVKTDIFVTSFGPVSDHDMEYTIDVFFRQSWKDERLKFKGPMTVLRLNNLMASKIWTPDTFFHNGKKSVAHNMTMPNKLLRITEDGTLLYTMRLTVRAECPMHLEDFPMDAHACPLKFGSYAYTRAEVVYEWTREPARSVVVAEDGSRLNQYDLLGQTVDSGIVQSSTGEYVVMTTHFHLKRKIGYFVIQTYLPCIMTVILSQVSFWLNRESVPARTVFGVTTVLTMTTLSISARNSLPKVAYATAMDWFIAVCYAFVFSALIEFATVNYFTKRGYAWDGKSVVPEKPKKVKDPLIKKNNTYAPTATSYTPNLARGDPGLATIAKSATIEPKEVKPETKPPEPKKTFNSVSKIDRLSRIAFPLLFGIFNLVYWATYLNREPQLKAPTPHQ

Test [12] in a line: CCTE_Harrill_HTTr_Viability_MCF7: CCTE's 6-hour Cell Viability Assessment for the High-Throughput Transcriptomics (HTTr) Platform, in MCF-7 cells cultured in DMEM + 10% fetal bovine serum, Harrill Lab (AID 2284010; active means hit-call score of the fitted dose curve at least 0.9, where 1 is the maximum; inactive means score below 0.9). The method in brief:
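Eight-point concentration series, six-hour exposure. Propidium iodide exclusion imaged to assess membrane integrity as a cytotoxicity readout; bidirectional fitting was done with DMSO as negative control and activity baseline.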

Test [13] is described as follows: CCTE_Harrill_HTTr_Apoptosis_MCF7: CCTE's 6-hour Apoptosis Assessment for the High-Throughput Transcriptomics (HTTr) Platform, in MCF-7 cells cultured in DMEM + 10% fetal bovine serum, Harrill Lab (AID 2284011; active means hit-call score of the fitted dose curve at least 0.9, where 1 is the maximum; inactive means score below 0.9). The procedure, abridged: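 MCF-7 cells in DMEM + 10% FBS exposed 6 h to chemicals over an eight-point dilution series. Caspase-3/7 activation imaged by high-content CellEvent Green staining; fitted bidirectionally versus DMSO.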

Test [14] is described as follows: CCTE_Harrill_HTTr_CellCount_MCF7: CCTE's Cell Proliferation Assessment for the High-Throughput Transcriptomics (HTTr) Platform, Harrill Lab (AID 2284012).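 Further: count of Hoechst-stained nuclei per well by high-content imaging in MCF-7 cells; cells exposed to compound for six hours; intended direction is loss of nuclei count meaning fewer cells.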 The method in brief:
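For this full-screen endpoint, MCF-7 cultures received eight compound dilutions for six hours. Well nuclei counts from Hoechst imaging were analyzed relative to DMSO.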

Test [15] addresses PGR (gene 5241) (UniProt P06401). In words: TOX21_PR_BLA_Followup_Antagonist_ratio: Tox21 HEK293 Progesterone Receptor (PR) Antagonism Beta-lactamase Follow-Up Assay, Ratio (AID 2283934).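 Further: PR-UAS-bla HEK293T cells stimulated with 1 nM R5020 agonist for 16 hr.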 The procedure, abridged:
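Measured in PR-UAS-bla HEK293T cells co-treated with compound and 1 nM promegestone for 16 hr; beta-lactamase ratio read after 2 h FRET substrate loading, with parallel CellTiter-Glo cytotoxicity.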

Test [16] is described as follows: TOX21_PR_BLA_Followup_Agonist_viability: Viability Assessment in the Tox21 HEK293 Progesterone Receptor (PR) Agonism Beta-lactamase Follow-Up Assay (AID 2283935).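 Further: signal loss means lower viability so actives are cytotoxic.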 The method in brief: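 Viability is read as CellTiter-Glo luminescence, where loss of signal indicates cytotoxicity. The cells are PR-UAS-bla HEK293T given compounds for 16 hr at 37C and 5% CO2, in the same wells used for the bla readout.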

Test [17] in a line: TOX21_PR_BLA_Followup_Antagonist_viability: Viability Assessment in the Tox21 HEK293 Progesterone Receptor (PR) Antagonism Beta-lactamase Follow-Up Assay (AID 2283936).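 Further: cells exposed to compound with R5020 agonist for 16 h; hits lower the luminescence signal meaning cytotoxicity.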 The method in brief:
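PR-UAS-bla HEK293T cells in medium with 2% charcoal-stripped FBS were treated with compounds plus R5020 for 16 hr at 37C. After the beta-lactamase read, CellTiter-Glo was added to the same wells and luminescence read after 30 min at room temperature.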

Test [18] has as its target PGR (gene 5241) (UniProt P06401). In words: TOX21_PR_LUC_Followup_Antagonist: Tox21 HEK293 Progesterone Receptor (PR) Antagonism Luciferase Follow-Up Assay (AID 2283938).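 Further: curve fitted upward as signal gain over DMSO baseline despite antagonist label.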 The procedure, abridged: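 HEK293-PR-A-luc cells, 3,000/well, preincubated 5 h at 37C before compound addition in DMSO; 16 h compound exposure at 37C. ONE-Glo luciferase luminescence read after 30 min at room temperature, fitted relative to DMSO baseline.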

Test [19] can be described thus: TOX21_PR_LUC_Followup_Antagonist_viability: Viability Assessment in the Tox21 HEK293 Progesterone Receptor (PR) Antagonism Luciferase Follow-Up Assay (AID 2283940). The procedure, abridged: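 Loss of CellTiter-Glo ATP signal indicates cytotoxicity in HEK293-PR-A-luc cells grown in 10% charcoal-stripped FBS medium, seeded 3,000 per well and incubated 16 h with compound at 37C.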

Test [20] is described as follows: TOX21_PR_LUC_Followup_Agonist_viability: Viability Assessment in the Tox21 HEK293 Progesterone Receptor (PR) Agonism Luciferase Follow-Up Assay (AID 2283941).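 Further: loss of signal means cytotoxicity so actives lower viability.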 The procedure, abridged:
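Seeding: HEK293-PR-A-luc, 3,000 cells/well, 5 h at 37C. Treatment: compound in DMSO, 16 h, 37C. Read: CellTiter-Glo ATP luminescence, signal loss taken as lower viability.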

Chain of Estrogen receptor (Homo sapiens) (P03372 whole entry, looked up): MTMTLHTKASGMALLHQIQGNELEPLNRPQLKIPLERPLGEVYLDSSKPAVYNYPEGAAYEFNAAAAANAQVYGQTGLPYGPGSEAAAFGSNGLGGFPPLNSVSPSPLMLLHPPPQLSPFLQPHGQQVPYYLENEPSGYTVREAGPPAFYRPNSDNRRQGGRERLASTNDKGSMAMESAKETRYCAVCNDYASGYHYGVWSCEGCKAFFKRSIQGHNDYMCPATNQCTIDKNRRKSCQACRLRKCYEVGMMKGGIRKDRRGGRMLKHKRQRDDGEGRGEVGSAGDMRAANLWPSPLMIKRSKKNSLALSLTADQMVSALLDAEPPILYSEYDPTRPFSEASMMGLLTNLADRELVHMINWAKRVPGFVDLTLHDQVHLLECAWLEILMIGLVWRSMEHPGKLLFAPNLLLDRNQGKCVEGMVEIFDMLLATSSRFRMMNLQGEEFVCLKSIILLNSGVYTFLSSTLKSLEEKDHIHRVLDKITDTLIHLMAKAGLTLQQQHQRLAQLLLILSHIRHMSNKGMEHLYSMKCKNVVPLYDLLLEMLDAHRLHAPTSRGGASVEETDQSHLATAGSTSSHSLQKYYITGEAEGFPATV
Chain of PGR (gene 5241) (P06401 whole entry, looked up): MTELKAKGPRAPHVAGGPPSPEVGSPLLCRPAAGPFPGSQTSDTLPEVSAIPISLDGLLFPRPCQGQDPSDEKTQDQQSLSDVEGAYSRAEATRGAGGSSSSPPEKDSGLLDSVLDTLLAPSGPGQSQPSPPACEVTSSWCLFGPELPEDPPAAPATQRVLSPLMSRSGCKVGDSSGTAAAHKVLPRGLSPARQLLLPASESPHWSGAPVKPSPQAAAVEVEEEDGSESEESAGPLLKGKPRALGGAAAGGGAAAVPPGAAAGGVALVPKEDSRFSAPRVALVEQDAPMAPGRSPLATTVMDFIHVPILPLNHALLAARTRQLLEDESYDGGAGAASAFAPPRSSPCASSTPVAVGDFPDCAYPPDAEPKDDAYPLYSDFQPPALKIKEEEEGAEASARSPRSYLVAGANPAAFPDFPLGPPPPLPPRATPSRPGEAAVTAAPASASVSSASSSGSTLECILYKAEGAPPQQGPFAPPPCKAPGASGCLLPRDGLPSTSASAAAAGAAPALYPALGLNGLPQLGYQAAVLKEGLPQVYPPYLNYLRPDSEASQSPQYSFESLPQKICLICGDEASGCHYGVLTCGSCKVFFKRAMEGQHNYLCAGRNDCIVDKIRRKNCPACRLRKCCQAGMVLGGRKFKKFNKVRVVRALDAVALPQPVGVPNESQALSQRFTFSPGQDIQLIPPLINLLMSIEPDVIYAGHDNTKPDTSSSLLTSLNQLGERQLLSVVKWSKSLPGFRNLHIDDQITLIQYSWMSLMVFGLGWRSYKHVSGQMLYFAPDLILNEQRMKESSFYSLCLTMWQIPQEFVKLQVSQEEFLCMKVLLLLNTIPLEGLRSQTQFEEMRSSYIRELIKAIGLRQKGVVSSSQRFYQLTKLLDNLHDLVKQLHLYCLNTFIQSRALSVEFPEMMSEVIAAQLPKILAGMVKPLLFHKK

Consider `CCN(CC)c1c([N+](=O)[O-])cc(C(F)(F)F)c(N)c1[N+](=O)[O-]`, for which the compound was classed as inactive in [1], in test [2], in test [3], in [4], in test [5] and in [6]. For the same compound, the outcome in test [7] was inactive.

One may read the AC50 as the concentration at which the activity in the assay is half-maximal. As for `CC(=O)[O][Pb]([c]1ccccc1)([c]1ccccc1)[c]1ccccc1`, the result in [8] was inactive. The AC50 in test [1] is 8.22 µM (active); in test [2], 0.458 µM (active); in test [3], 23.3 µM (active); in test [9] it was 4.03 µM (active); in test [4], 38.7 µM (active); in [5], 0.655 µM (active). Further, the AC50 in test [10] was 32.7 µM (active); in [6] it was 1.32 µM (active); in test [7], 32.5 µM (active).

As for `C1=CCCC=CCCC=CCC1`, in test [11], the call was inactive.

As to `N#Cc1sc2c(=O)c3ccccc3c(=O)c=2sc1C#N`, the half-maximal activity concentration (AC50) was 9.58 µM (active) in test [8]; 10.3 µM (active) in [1]; 14.9 µM (active) in test [2]; 0.333 µM (active) in [3]; 25.2 µM (active) in test [9]; 52.2 µM (active) in [4]. In addition, the AC50 in test [10] is 0.347 µM (active); in [6], 7.3 µM (active); in test [7], 6.18 µM (active); in test [12], 11.1 µM (active). The result in [13] and in test [14] was inactive.

`COP(=S)(NC(C)C)Oc1ccc(C)cc1[N+](=O)[O-]` (stereo not drawn): the AC50 is 9.3 µM (active) in [8], 11.5 µM (active) in test [1], 20.3 µM (active) with PGR (gene 5241) [15] and 21.2 µM (active) with PGR (gene 5241) [18]. In addition, the result in [16], in [17], in [19] and in [20] was inactive.
